# Laboratory results published in ChEMBL document CHEMBL4513216, “Probing the Open Global Health Chemical Diversity Library for Multistage-Active Starting Points for Next-Generation Antimalarials” (ACS Infect Dis, 2020).
# Screen size: about 68,000 compounds; about 2,700 (4%) showed an effect of 50% or more. The entries come from a sample that favours strong results as a whole.
# System: Plasmodium berghei
# Assay: Screen against P. berghei liver stage (PbLuc), transformed with Luciferase, at 2uM
# Assay type: functional, HepG2
# Details: tested at 2 uM
row,SMILES,INHIBITION [%]
1,Cc1csc(C(Cc2ccsc2)NC(=O)CN(C)Cc2ccccn2)n1 (centres undefined),7.39
2,O=C(O)c1ccnc(-c2ccnc(COc3ccccc3Cl)n2)c1,17.2
3,COc1c(C2CCCN2C(=O)c2csc(C3CC3)n2)c(C)nn1C (centres undefined),15.13
4,CCn1ncc(NC(=O)c2cc(C3CC3)nc3c2c(C)nn3C)c1C,52.52
5,CC(C)CNC(=O)CN1CCCC(c2ccc(C(=O)O)cc2)C1 (centres undefined),50.67
6,CCc1csc(CCNC(=O)CC2CCN(C(C)C)CC2)n1,-2.5
7,COC(=O)C1CN(CC(=O)Nc2ccccc2Cl)c2ccccc21 (centres undefined),57.34
8,COCC1CC2(CCN(Cc3ccc(OC)cc3)CC2)CN1C(C)C (centres undefined),2.07
9,CC(C)(O)CN1CCN(C(=O)c2cccn2Cc2cccnc2)CC1,54.5
10,CN(C)CCN1CC2(CCN(C(=O)c3cnccn3)CC2)OC1=O,-48.69
11,COCCN1C(=O)CCC12CCCN(Cc1ccccc1F)C2 (centres undefined),7.88
12,COCC1CN(C(=O)Nc2cc(Cl)cc(Cl)c2)CCO1 (centres undefined),13.12
13,CS(=O)(=O)Cc1ccc(CNc2ncc(C#N)cc2Cl)cc1,-35.5
14,CCCc1cc(CN(C)C2CSCCSC2)n[nH]1,-71.03
15,COCC1(C(=O)N2CCC(c3nccn3CC3CC3)CC2)CCC1,52.57
16,Cc1nc(C)n(CC2CN(CCOc3ccc(C#N)cc3)CCO2)n1 (centres undefined),50.05
17,CCCOCC(=O)N1CCc2c(cccc2S(=O)(=O)N2CCOCC2)C1,53.05
18,COCCn1cc(NC(=O)NCC(c2cccc(F)c2)N(C)C)cn1 (centres undefined),45.57
19,O=C(CN1CCCC1)N1CCCC(c2cc(=O)n3c(n2)CCCCC3)C1 (centres undefined),18.22
20,Cc1noc(C)c1C(=O)N1CC[C@H]2C[C@@H](c3ccncn3)O[C@@H]2C1,1.42
21,CC(CCNC(=O)NCCNc1cnccn1)c1ccccc1 (centres undefined),-24.05
22,O=C1NCCN(CC2CCCCC2)C1CC(=O)N1CCc2n[nH]cc2C1 (centres undefined),5.17
23,CCNC(=O)[C@@H]1CCCN1[C@@H](C(=O)NC)c1ccccc1,-11.34
24,Cc1ccccc1C(CC(=O)NCC(N)=O)c1ccccc1 (centres undefined),57.59
25,Cn1c(CCNc2nccnc2C#N)nc2ccc(F)cc21,8.03
26,Cc1ccc(-c2c[nH]c([C@@H]3COCCN3Cc3cccnc3)n2)cc1,3.84
27,CC[C@@H]1N(Cc2nccs2)CCC[C@]12CCC(=O)N2CCOC,65.26

row,SMILES,INHIBITION [%]
1,CCN(CC)C[C@H]1CN2CC[C@H]1C[C@@H]2CNC(=O)c1ccco1,31.07
2,CC[C@@H](c1ccccc1)n1c(C2CC2)n[nH]c1=O,43.05
3,O=C(CN1CC(c2nc(-c3ccco3)no2)C1)NCc1ccc(F)cc1,25.69
4,COc1cccc(-c2cc(NCCO)nc3[nH]ccc23)n1,0.51
5,CC(C)NC(=O)N1CCCCCC1C1CCN(c2ncccn2)CC1 (centres undefined),36.28
6,COc1ccc2c(c1)CCCN(C(C)C(=O)NC(C)C)C2 (centres undefined),47.68
7,CCOCCOC(C)C(=O)NCc1cn2cc(Br)ccc2n1 (centres undefined),-4.1
8,O=C(CSc1ccccn1)N1CCN(CCO)[C@@H]2CS(=O)(=O)C[C@@H]21,67.28
9,CCN1CCN(Cc2ccnc(-c3cccnc3)n2)CC1,15.58
10,Cc1occc1C(=O)N1CCOCC2(CCN(C3CCOCC3)C2)C1 (centres undefined),30.46
11,Cn1cc(I)c(C(=O)NCCCn2cc(Br)cn2)n1,-6.71
12,Cc1ccccc1C(C)NC(=O)Cc1c(C)nc2cc(=O)[nH]n2c1C (centres undefined),-18.39
13,CCN(CC)C(=O)CNC(=O)N1CCC(c2ccc(OC)cc2)C1 (centres undefined),26.44
14,N#Cc1ncn(CCC(=O)Nc2ccc(Cl)cc2F)n1,5.52
15,Cc1ccsc1C(=O)N1CCCN(Cc2cscn2)CC1,29.12
16,COCC(=O)N1CCC(c2cc(-c3ccc(OC)cc3)n[nH]2)C1 (centres undefined),-0.64
17,CN1C(=O)C2(CCCN(C(=O)c3cccnc3O)C2)c2ccccc21 (centres undefined),-23.27
18,COCCOC1CCN(C(=O)NCc2coc3ccccc23)CC1,40.88
19,CNC(=O)CN1CC[C@H]2CN(C(=O)c3cccc(C)c3)C[C@H]2C1,30.63
20,CCCc1noc(C2CCN(C(=O)C3CCCO3)CC2)n1 (centres undefined),15.58
21,Cc1cc(C(=O)NCC2CCS(=O)(=O)C2)ccc1NC(=O)c1ccco1 (centres undefined),-34.12
22,O=C(Nc1cccnc1)c1nn(C2CCS(=O)(=O)C2)c2c1CCCC2 (centres undefined),-0.14
23,COCC(C)Nc1ccc(-c2nc(Cc3ccc(F)cc3)no2)cn1 (centres undefined),31.51
24,O=C(CC1COCCN1)N1CCC2(CCc3ccccc32)CC1 (centres undefined),50.32
25,O=C(CS(=O)(=O)Cc1ccc(F)cc1)NCc1ccccc1F,-54.34
26,O=C(CN1CCOC(CNc2cccnn2)C1)NCc1ccccn1 (centres undefined),33.12
27,CCc1n[nH]c(C2CN(CC(=O)NCCc3ccsc3)CCO2)n1 (centres undefined),12.46
